# This is part of a sample that, as a whole, favours compounds with a hit. Of some 83,000 tested, about 20% had one in any assay.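 Cell lines were cultured in 96-well plates, exposed to a single compound concentration, and assessed for percent growth 48 hours later.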 Unmarked numbers belong to inactive results. Activity calls are given as the source filed them. The calls were made as follows: active = growth percent below 10; inactive = the rest.
# Test system: HL-60(TB) leukemia
# Assay: NCI-60 one-dose screen, 48 h (100 = growth as untreated, 0 = no growth, -100 = all killed)
# Conditions: 10 µM unless noted
row,Compound,growth
1,Cc1cc(NC(=O)Nc2cccc3ccccc23)no1,99.5%
2,Fc1c[c-]c(-c2ccccn2)c(F)c1.[CH3-].[Pt+2].c1ccc(P(C[PH+](c2ccccc2)c2ccccc2)c2ccccc2)cc1,-24.2% (active)
3,c1ccc(/C(=N\N=C(/c2ccccc2)c2cccs2)c2cccs2)cc1,91.1%
4,CCOC(=O)c1c2c(n3ccc(NC(=O)OC(C)(C)C)cc13)C(=O)c1ncccc1C2=O,-34.2% (active)
5,O=C(Nc1ccc(-n2cc(-c3ccncc3)c(-c3ccc(O)c(Cl)c3)n2)cc1)Nc1cc(C(F)(F)F)cc(C(F)(F)F)c1,43.6%
6,CCOC(=O)C(C(=O)OCC)C(c1ccccc1)N1CCN(c2ccccc2)CC1 (stereo not given),97.7%
7,C/C(=N/Nc1nc2ccccc2n1C)c1ccccn1,-19% (active)
8,COc1ccc2c(c1)C(C)Cc1c(ncnc1-n1cnc3ccccc31)N2C (stereo not given),-5.85% (active)
9,N#Cc1c2c(nc3n[nH]c(N)c13)CCCC2,87.3%
10,CCCCCC(=O)c1ccc(OCCCN2CCN(C(=O)OCC)CC2)cc1,72.4%
11,CC12CCCC(CC(=O)c3[nH]c4ccccc4c31)C2 (stereo not given),-0.598% (active)
12,Cc1cc2c(C#N)n3c(c2cc1C)C(=O)C(c1ccccc1)Oc1ccccc1-3 (stereo not given),36.3%
13,NC(=O)NCCCC(N)C(=O)O (stereo not given),105%
14,CCN1C(=O)N(CC)C2Nn3c(s/c(=C\c4ccccc4F)c3=O)=NC21 (stereo not given),7.77% (active)
15,Cc1[nH]nc(C(N)=O)c1[N+](=O)[O-],129%
